# Screening data from PubChem.
# Bim-Bcl-XL – human Bim-Bcl-XL interaction inhibition; Bim peptide-Bcl-XL binding, bead flow cytometry, fluorescence; Q07817; 0.04% of 190,000 active; inhibition, % at 10 µM
# Bfl-1 Bim block – disrupts Bim binding to human Bfl-1 | 0.12% of 190,000 active | AID 1008 | Bead-based flow cytometry, Bim-Bfl-1 binding inhibition | Q16548 | inhibition, % at 10 µM
# Bim-Bcl-2 – human Bim-Bcl-2 interaction inhibition; Bead-based flow cytometry, Bim peptide-Bcl-2 binding; inhibition, % at 10 µM; 0.06% of 190,000 active; in the data active means inhibition above about 40%
# Target sequence (P10415 whole entry, looked up): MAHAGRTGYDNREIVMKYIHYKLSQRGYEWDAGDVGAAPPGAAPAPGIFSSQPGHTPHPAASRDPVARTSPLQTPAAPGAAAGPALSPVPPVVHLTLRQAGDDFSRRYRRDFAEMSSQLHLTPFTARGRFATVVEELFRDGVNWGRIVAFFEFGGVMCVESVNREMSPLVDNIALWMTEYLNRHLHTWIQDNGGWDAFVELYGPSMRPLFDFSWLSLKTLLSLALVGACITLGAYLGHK
# Bcl-W Bim block – human Bim-Bcl-W interaction inhibition; Q92843; bead-based flow cytometry, Bim peptide-Bcl-W binding; inhibition, % at 10 µM; 0.02% of 190,000 active; AID 952;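 further: higher means less fluorescent Bim peptide bound to Bcl-W beads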
# BCLXL inh – blocks human Bcl-xL binding to Bim BH3 peptide; 0.7% of 320,000 active; GST-Bcl-xL / FITC-Bim BH3 peptide fluorescence polarization; inhibition, % at 10.9 µM;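 active means inhibition above the mean of all tested compounds plus 3 SD, cutoff set per campaign, cut at about 30% in these data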;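 further: inhibitors lower millipolarization by displacing the labeled peptide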
# Bcl-B Bim block – inhibitors of Bim-Bcl-B interaction, human; inhibition, % at 10 µM; bead-based flow cytometry, Bim peptide-Bcl-B binding; 0.073% of 190,000 active
# Target sequence (Q9HD36 whole entry, looked up): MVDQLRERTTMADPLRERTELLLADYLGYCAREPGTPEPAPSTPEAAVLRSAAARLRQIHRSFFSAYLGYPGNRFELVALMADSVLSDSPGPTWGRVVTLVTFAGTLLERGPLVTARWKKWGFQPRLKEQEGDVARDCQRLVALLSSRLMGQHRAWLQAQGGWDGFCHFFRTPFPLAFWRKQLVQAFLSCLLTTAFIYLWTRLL
# Hits are given with their value; 0 = inactive; - = no result given; + = active, no number. A selection: hits, their analogues and other compounds. The true share with any hit is near 0.81%. Unless noted, no stated cut-off is given here; in the data, active means inhibition above about 40%.
SMILES,Bim-Bcl-XL,Bfl-1 Bim block,Bim-Bcl-2,Bcl-W Bim block,BCLXL inh,Bcl-B Bim block
O=C(N/N=C/c1ccc(O)c(O)c1O)/C(=C/c1ccc([N+](=O)[O-])cc1)NC(=O)c1ccccc1,0,41,0,0,0,0
CC(=O)N(C)c1ccc(NC(=O)Cc2cccs2)cc1,-,-,-,-,0,-
CCOC(=O)c1ccccc1NC(=O)N1CCn2c(C)ccc2C1CC (configuration not stated),0,0,0,0,62,0
Cc1nnc2ccc(-c3ccc(NS(=O)(=O)c4ccc(Cl)s4)cc3)nn12,-,-,-,-,0,-
C=CCn1c(N)cc(=O)nc1SCC(=O)Nc1ccc(C(=O)OCC)cc1,-,-,-,-,0,-
Cc1cccn2c(=O)c3cc(C#N)c(=NC(=O)c4cccs4)n(CCCOC(C)C)c3nc12,-,-,-,-,71,-
Cc1c(O)c2c3c(cccc3c1O)C(=O)N(c1ccccc1)C2=O,0,0,0,0,91,0
Cc1ccnc(N2C(=O)c3cccc4c([N+](=O)[O-])ccc(c34)C2=O)c1,0,0,0,0,88,0
COc1cccc2sc(/N=C/N(C)C)nc12,-,-,-,-,0,-
Cc1c(Cl)cccc1N=C1SCCN1C(=O)CN1C(=O)NC2(CCCC2)C1=O,-,-,-,-,0,-
O=C(NC1=NCCS1)NC12CC3CC(CC(C3)C1)C2,0,60,84,0,0,84
Cc1onc(-c2ccccc2Cl)c1C(=O)NCc1nc(-c2ccc(C(F)(F)F)cc2)no1,-,-,-,-,0,-
O=c1ccc2c(-c3ccccc3)c3ccc(O)cc3oc-2c1,-,-,-,-,106,-
Cc1ccc(C)c(S(=O)(=O)C(C#N)c2nc3ccccc3nc2N2CCCC2)c1 (configuration not stated),0,0,0,0,77,0
Cn1c2c(c(=O)n(C)c1=O)NC1(N2)C(=O)Nc2ccccc21 (configuration not stated),-,-,-,-,0,-
Cc1ccc(NC2=Nc3ccccc3N3C2=Nc2c(c(C)nn2-c2ccccc2)C3c2ccc(O)c(O)c2)cc1 (configuration not stated),0,0,0,0,-,0
COCCn1c(-c2ccco2)nc2nc3ccccc3nc21,0,0,0,0,54,0
Oc1cccc2cc3cccc(O)c3c(O)c12,0,0,0,0,43.1,0
CCC(C)[C@H](NC(=O)C1CC(=O)N(c2ccc3c(c2)OCO3)C1)C(=O)NC1CCCCC1 (some centres not stated),-,-,-,-,54,-
Cc1nc2nc(-c3cccs3)cn2nc1C,0,0,0,0,106,0
Cc1cccc(CSc2nc(N)c(C#N)c(-c3cccs3)c2C#N)c1,0,0,0,0,0,0
CCOc1ccc2nc3cc(NCc4ccc(OC)cc4)ccc3c(N)c2c1,-,-,-,-,184,-
FC(F)(F)c1cc(NC2CCCCC2)ccn1,-,-,-,-,0,-
Cc1ccc(NC(=S)NNC(=O)c2ccccc2O)c(C)c1,0,0,0,0,0,0
CCOc1ncccc1C(=O)OC(C)C(=O)Nc1ccc(CC)cc1 (configuration not stated),0,0,50,0,0,55
SMILES,Bim-Bcl-XL,Bfl-1 Bim block,Bim-Bcl-2,Bcl-W Bim block,BCLXL inh,Bcl-B Bim block
Nc1ccc(O)c(-c2nc3ccccc3s2)c1,0,0,0,0,51,0
CCCCC1=CC2=CC(=O)C(C)(OC(=O)C3CCCC3)C(=O)C2=CO1 (configuration not stated),-,-,-,-,0,-
CS(=O)(=O)N(CC(=O)N1CCc2ccccc2C1)c1ccccc1F,-,-,-,-,0,-
CCOc1ccc2c(c1)C(C)=CC(C)(C)N2C(=O)Nc1ccccc1F,0,0,0,0,0,0
Cc1nn2c(N)csc2nc1=O,0,0,0,0,57,0
CS(=O)(=O)c1ccc(-c2csc(-c3cccnc3)n2)cc1,-,-,-,-,31.5,-
CN(C(=S)NC(=O)c1ccccc1)c1c(N)n(Cc2ccccc2)c(=O)[nH]c1=O,-,-,-,-,0,-
Cc1ccc2nc3c(cc(C(N)=S)c(=N)n3CCCOC(C)C)c(=O)n2c1,0,0,0,0,39,0
O=C(Cc1ccc(Br)cc1)NC1CCCCC1,0,0,0,0,0,0
CN(C)S(=O)(=O)c1ccc(NC(=O)CN2C(=O)NC3(CCCC3)C2=O)cc1,-,-,-,-,0,-
COc1cc(NC(=S)N2CCN(CCO)CC2)cc(OC)c1,-,-,-,-,73,-
ClCc1nc2ccccc2n1Cc1ccccc1,-,-,-,-,129,-
O=C(Cn1cncc1-c1ccc([N+](=O)[O-])cc1)Nc1ccccc1F,0,42,0,0,0,0
NC(=S)N/N=C/c1cccc(O)c1O,0,0,0,0,0,0
CC(=O)N1CCN(C(=O)c2ccc3c(c2)OCCO3)CC1,-,-,-,-,0,-
O=C(CSc1ccc2nnc(-c3ccccn3)n2n1)Nc1nccs1,40.0,0,0,0,0,0
Fc1ccc(C2=CC(c3ccco3)n3ncnc3N2)cc1 (configuration not stated),0,0,0,0,152,0
CCCCn1c(=NC(=O)c2cccnc2)c(C#N)cc2c(=O)n3cccc(C)c3nc21,0,0,0,0,46,0
CC1CCCCC1NC(=O)CN1C(=O)c2cccc(N)c2C1=O (configuration not stated),0,0,0,0,-,0
COC(=O)CSc1ncc(S(=O)(=O)c2ccccc2)c(=O)[nH]1,-,-,-,-,0,-
CCCCn1c(N)c(N(CC(C)C)C(=O)c2ccc(C)c(S(=O)(=O)N3CCCCC3)c2)c(=O)[nH]c1=O,-,-,-,-,0,-
N#CCc1cnc2ccccc2n1,-,-,-,-,82,-
COC(=O)COc1ccc(S(=O)(=O)NCc2ccc3c(c2)OCO3)cc1C,-,-,-,-,0,-
O=C1c2ccccc2-c2onc3ccc(NCc4ccco4)c1c23,76,40,48,70,165,41
CCOCCCn1c(=NC(=O)c2cccs2)c(C#N)cc2c(=O)n3ccccc3nc21,-,-,-,-,91,-
SMILES,Bim-Bcl-XL,Bfl-1 Bim block,Bim-Bcl-2,Bcl-W Bim block,BCLXL inh,Bcl-B Bim block
CN(C)c1ncnc2c1NC1=C(S2)C(=NCCCC(=O)O)CC(C)(C)C1,0,0,0,0,32,0
Brc1cccc(C2Nc3cccc4cccc(c34)N2)c1,-,-,-,-,0,-
CC1CCCCN1C(=O)Nc1ccccc1Cl (configuration not stated),0,0,0,0,0,0
C/C(=N/NC(=O)CNC(=O)CCc1ccccc1)c1ccc(Cl)c(Cl)c1,-,-,-,-,0,-
CC(=O)NC12CC3CC(C1)CC(C(=O)Nc1nc4ccc(S(C)(=O)=O)cc4s1)(C3)C2,-,-,-,-,0,-
CCN1CC=C2C(C#N)=C(N)C(C#N)(C#N)C(CCc3ccccc3)C2C1 (configuration not stated),0,0,0,0,155.3,0
NC(=O)c1ccsc1N,0,0,0,0,177,0
